The source made the active and inactive calls. How the source made its calls: active means hit-call score of the fitted dose curve at least 0.9, where 1 is the maximum; inactive means score below 0.9.
target: CCAAT/enhancer-binding protein beta (Homo sapiens) (UniProt P17676); experiment: ATG_C_EBP_CIS: Attagene CIS-FACTORIAL HepG2 Assay for human CCAAT/Enhancer Binding Protein (C/EBP) beta (AID 2282927); settings: HepG2 Attagene cis-factorial transcription factor reporter; actives raise or lower the signal
Sequence (P17676 whole entry, looked up): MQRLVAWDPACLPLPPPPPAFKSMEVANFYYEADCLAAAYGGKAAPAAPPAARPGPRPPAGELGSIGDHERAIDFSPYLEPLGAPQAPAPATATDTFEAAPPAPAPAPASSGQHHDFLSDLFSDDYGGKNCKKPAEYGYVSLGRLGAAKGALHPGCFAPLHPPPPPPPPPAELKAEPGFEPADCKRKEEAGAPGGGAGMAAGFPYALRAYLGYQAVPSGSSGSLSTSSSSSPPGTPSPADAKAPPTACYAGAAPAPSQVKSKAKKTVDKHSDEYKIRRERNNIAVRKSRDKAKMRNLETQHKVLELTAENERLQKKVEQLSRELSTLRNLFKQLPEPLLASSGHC
In short: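 Changes in reporter mRNA, rather than exogenous chimeric receptor activity, reflect native C/EBP signalling in transfected HepG2 cells dosed for 24 h; transcripts are detected by RT-PCR and capillary electrophoresis.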

Compound | outcome | AC50
CCOC(OCC)C(=O)c1ccccc1 | inactive | 
CCCCCCOC(=O)c1ccc(O)cc1 | inactive | 
C=CCOCC(CO)(CO)CO | inactive | 
CCCCC(CC)C(=O)OCCOCCOCCOCCOC(=O)C(CC)CCCC (stereo not drawn) | inactive | 
NNc1nc(-c2ccc([N+](=O)[O-])cc2)cs1 | inactive | 
CCc1ccccc1O | inactive | 
CCC(C)c1nccnc1OC (stereo not drawn) | inactive | 
CCCCCCCCC(C)=O | inactive | 
CC(C)(C)c1ccc(CCC=O)cc1 | inactive | 
CC(=O)Nc1ccc(S(N)(=O)=O)cc1 | inactive | 
CC1=NN(c2ccccc2)C(=O)C1 | inactive | 
c1ccc(CNc2ncnc3c2ncn3C2CCCCO2)cc1 (stereo not drawn) | inactive | 
Cc1ccc2ccc3ccc(C)cc3c2c1 | inactive | 
Cc1cc(C(=C2C=CC(=Nc3ccc(S(=O)(=O)O)cc3)C=C2)c2ccc(Nc3ccc(S(=O)(=O)O)cc3)cc2)cc(S(=O)(=O)O)c1N | inactive | 
Brc1ccc(Oc2ccc(Br)cc2Br)cc1 | inactive | 
O=C(O)C(=O)O | inactive | 
FC(F)(F)C1(F)C(F)(F)C(F)(F)C(F)(F)C1(F)F | inactive | 
c1cc2cccc3c4cccc5cccc(c(c1)c23)c54 | inactive | 
C=CC(=O)OCC(CO)(COCC(COC(=O)C=C)(COC(=O)C=C)COC(=O)C=C)COC(=O)C=C | inactive | 

Compound | outcome | AC50
Cc1ccccc1C(OCCN(C)C)c1ccccc1 (stereo not drawn) | inactive | 
O=C(O)CN(CCCN(CC(=O)O)CC(=O)O)CC(=O)O | inactive | 
Cn1sccc1=O |  | 161 µM (active)
COCN(COC)c1nc(N(COC)COC)nc(N(COC)COC)n1 | inactive | 
C[N+](C)(CCCNS(=O)(=O)CCC(F)(F)C(F)(F)C(F)(F)C(F)(F)C(F)(F)C(F)(F)F)CC(=O)[O-] | inactive | 
CCC(=O)C=Cc1ccc(OC)cc1 | inactive | 
CCCCCC(C)OC(=O)COc1ccc(Cl)c2cccnc12 (stereo not drawn) | inactive | 
Brc1cc(Br)c(Oc2c(Br)cc(Br)c(Br)c2Br)cc1Br | inactive | 
O=C(F)C(F)(F)C(F)(F)C(F)(F)C(F)F | inactive | 
CC1CCC(CO)CC1 (stereo not drawn) | inactive | 
O=C(c1cc(O)c(O)c(O)c1)c1ccc(O)c(O)c1O | inactive | 
C=CC(=O)OCCN(CC)CC |  | 44.2 µM (active)
CC(C)(c1ccc(Oc2ccc(N)cc2)cc1)c1ccc(Oc2ccc(N)cc2)cc1 | inactive | 
Cc1cccc2c1ccc1ccccc12 | inactive | 
CCN(CCC#N)c1ccccc1 | inactive | 
O=S(=O)(O)c1ccc2cc(O)ccc2c1 | inactive | 
OCC1CCC(CO)CC1 (stereo not drawn) | inactive | 
Cc1ccccc1OCC(=O)O | inactive | 
NCc1cccc(CN)c1 | inactive | 

Reference: PubChem BioAssay (EPA / NIEHS)
